Data from PubChem BioAssay (NCATS).
Inconclusive results are not listed. Calls of active or inactive are those of the source. Unless noted, the call rests on the fitted dose curve; in most records, active means well fitted curve in the direction sought with a large enough effect; inconclusive means small, poorly fitted or top-dose-only effect, or another doubt; inactive means no such curve, though single readings can be large; an effect the other way counts as inactive or inconclusive.

Columns and labels:
[1] = system: Zika virus NS2B-NS3 protease (unlinked complex); test: Primary screen GU Rhodamine qHTS for Zika virus inhibitors: Unlinked NS2B-NS3 protease assay (AID 1347159); further: on the % scale 0 is the no-effect control and ±100 the full control effect; nearly all actives have a fitted effect of over 60% in size
How it was run: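 Compounds, tested up to 114 microM, were incubated for 15 minutes with 25 nM unlinked NS2B-NS3 protease at pH 8.0. Cleavage of 1.5 microM Rhodamine110 substrate was then followed by fluorescence for 15 minutes.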

[2] = system: Zika virus NS2B-NS3 protease (linked construct); test: Primary screen NINDS Rhodamine qHTS for Zika virus inhibitors (AID 1347160); further: nearly all actives have a fitted effect of over 55% in size; further: potency means the concentration at half of the fitted maximal effect
How it was run: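 Percent inhibition, normalized to uninhibited and enzyme-free controls, is fitted to a 4-parameter Hill equation. Fluorescence change comes from a 15-min cleavage of 1.5 microM bis-peptide Rhodamine110 substrate by 25 nM linked NS2B-NS3 at room temperature.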

[3] = biological target: Calcium and integrin-binding protein 1 (Homo sapiens) (UniProt Q99828); test: Primary qHTS for Identification of Calcium Integrin Binding Protein 1 (CIB1) Competitor (AID 1508620);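 further: GST tagged CIB1 binding a fluorescein labelled alphaIIb integrin peptide tracer; top concentration of the series differs between compounds; on the % scale 0 is the no-effect control and ±100 the full control effect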
Calcium and integrin-binding protein 1 (Homo sapiens), sequence (Q99828 whole entry, looked up): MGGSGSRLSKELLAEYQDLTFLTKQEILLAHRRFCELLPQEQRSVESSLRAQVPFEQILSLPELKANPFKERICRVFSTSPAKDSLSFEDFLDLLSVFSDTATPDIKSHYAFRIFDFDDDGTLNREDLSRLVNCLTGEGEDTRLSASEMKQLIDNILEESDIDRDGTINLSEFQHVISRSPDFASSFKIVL
How it was run: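 Fluorescence polarization competition: GST-tagged CIB1 (1 uM final) preincubated with compound 15 min at room temperature, then FITC-labelled alphaIIb peptide (100 nM final) added. After 15 min at room temperature, polarization read at Ex 480/Em 540.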

[4] = Primary qHTS for inhibitors of nuclear receptor binding SET domain protein 2 (NSD2) in an isogenic RCH-ACV NSD2 p.E1099K mutant (9B) (AID 1645876); further: potency means the concentration at half of the fitted maximal effect; nearly all actives have a fitted effect of over 70% in size
[5] = Primary qHTS for inhibitors of nuclear receptor binding SET domain protein 2 (NSD2) in an RCH-ACV wild type WT cells (2C) (AID 1645877); further: potency means the concentration at half of the fitted maximal effect; nearly all actives have a fitted effect of over 70% in size
[6] = biological target: Glutathione peroxidase 1 (Homo sapiens) (UniProt P07203); test: Primary qHTS Assay for Inhibitors of Recombinant Selenoprotein Glutathione Peroxidase 1 (GPX1) (AID 1845191); further: nearly all actives have a fitted effect of over 65% in size
Glutathione peroxidase 1 (Homo sapiens), sequence (P07203 whole entry, looked up): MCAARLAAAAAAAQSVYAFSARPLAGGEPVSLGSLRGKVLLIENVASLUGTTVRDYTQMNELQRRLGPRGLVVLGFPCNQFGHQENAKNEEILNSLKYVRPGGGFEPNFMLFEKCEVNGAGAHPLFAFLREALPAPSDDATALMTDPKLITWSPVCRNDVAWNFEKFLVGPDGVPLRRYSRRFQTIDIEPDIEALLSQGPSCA
How it was run: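 GR-coupled assay: compounds preincubated 30 min at room temperature with GPX1, then reaction started with CHP; final 10 nM GPX1, 1 mM GSH, 0.5 mM CHP, 0.5 mM NADPH, 100 nM GR, 0.01% BSA, pH 7.5 Tris buffer. NADPH fluorescence (340/450 nm) read at 0 and 15 min.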

[7] = biological target: Phospholipid hydroperoxide glutathione peroxidase GPX4 (Homo sapiens) (UniProt P36969); test: Primary qHTS Assay for Inhibitors of Recombinant Selenoprotein Glutathione Peroxidase 4 (GPX4) (AID 1845192); settings: outcome: dose series up to 50 µM unless noted; further: on the % scale 0 is the no-effect control and ±100 the full control effect; nearly all actives have a fitted effect of over 65% in size
Phospholipid hydroperoxide glutathione peroxidase GPX4 (Homo sapiens), sequence (P36969 whole entry, looked up): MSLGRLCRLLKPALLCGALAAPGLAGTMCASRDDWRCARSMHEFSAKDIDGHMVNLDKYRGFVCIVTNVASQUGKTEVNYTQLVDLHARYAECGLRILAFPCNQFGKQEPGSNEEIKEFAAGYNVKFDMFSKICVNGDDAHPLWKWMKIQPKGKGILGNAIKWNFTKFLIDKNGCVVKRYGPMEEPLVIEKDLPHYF
How it was run: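 GR-coupled assay: recombinant GPX4 preincubated 30 min with compound at room temperature; final 200 nM GPX4, 1 mM GSH, 0.5 mM cumene hydroperoxide, 0.5 mM NADPH, 100 nM GR, 0.01% BSA, pH 7.5 Tris. NADPH fluorescence (340/450 nm) read at 0 and 15 min.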

[8] = biological target: Luciferin 4-monooxygenase (Photinus pyralis) (UniProt P08659); test: Primary firefly luciferase (FLuc) qHTS assay for identification of artifact compounds. (AID 1845220); further: nearly all actives have a fitted effect of over 60% in size
How it was run: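 Titrated compounds were incubated 15 min at RT, protected from light, with luciferin and ATP at 10 uM; reaction started with 10 nM FLuc, luminescence imaged at 5 min, and concentration-response fitted by Hill equation.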

[9] = Primary fluorescence-based thiol-reactive (MSTI) qHTS assay for identification of artifact compounds. (AID 1845221);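 further: thiol-reactive compounds lower the probe fluorescence signal; nearly all actives have a fitted effect of over 65% in size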
How it was run: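 First, 4 uM MSTI in 2% DMSO/PBS pH 7.4 was dispensed; next, compounds were added; then plates sat 1 h at room temperature without light. Finally, emission at 598 nm was recorded.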

[10] = system: Nanoluciferase (engineered Oplophorus gracilirostris luciferase); test: Primary Nanoluciferase (NLuc) qHTS assay for identification of artifact compounds. (AID 1845222);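 further: NLuc secreted into diluted conditioned medium of S16 cells; 0% = DMSO and -100% = no enzyme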
How it was run: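 qHTS format, against NLuc in S16 cell-conditioned medium. Nano-Glo substrate 1:100 was added after 15 min at room temperature. Luminescence was taken after a further 5 min.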

[11] = system: CASKI; test: Primary qHTS to identify gynecologic anti-cancer compounds using libraries of approved drugs and bioactive compounds (AID 1345084); settings: Gynecologic cancer cell panel viability, ATPlite luminescence, 48 h; series mostly up to 57.5 µM; further: nearly all actives have a fitted effect of over 55% in size; further: potency means the concentration at half of the fitted maximal effect
How it was run: (§1)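 48 h compound exposure at 37 C, 5% CO2; five-point qHTS. ATPlite luminescence readout of cell ATP.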

[12] = system: Es-2; test: as above; settings: Gynecologic cancer cell panel viability, ATPlite luminescence, 48 h; series mostly up to 57.5 µM
How it was run: as §1

[13] = system: HeLa; test: as above; settings: Gynecologic cancer cell panel viability, ATPlite luminescence, 48 h; series mostly up to 57.5 µM
How it was run: as §1

[14] = system: Hek293T; test: as above; settings: Gynecologic cancer cell panel viability, ATPlite luminescence, 48 h, control line for the selectivity index; series mostly up to 57.5 µM
How it was run: as §1

[15] = system: JEG-3; test: as above; settings: Gynecologic cancer cell panel viability, ATPlite luminescence, 48 h; series mostly up to 57.5 µM
How it was run: as §1

[16] = system: OV90; test: as above; settings: Gynecologic cancer cell panel viability, ATPlite luminescence, 48 h; series mostly up to 57.5 µM
How it was run: as §1

[17] = system: Tov112D; test: as above; settings: Gynecologic cancer cell panel viability, ATPlite luminescence, 48 h; series mostly up to 57.5 µM
How it was run: as §1

[18] = system: C33A; test: as above; settings: Gynecologic cancer cell panel viability, ATPlite luminescence, 48 h; series mostly up to 57.5 µM
How it was run: as §1

[19] = P-glycoprotein substrates identified in KB-8-5-11 adenocarcinoma cell line, qHTS therapeutic library screen (AID 1346987); further: nearly all actives have a fitted effect of over 65% in size; further: potency means the concentration at half of the fitted maximal effect
How it was run: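 Steps: plate 500 KB-8-5-11 cells/well in DMEM + 10% FCS (colchicine removed); pin compounds in dose-response; incubate 72 h, 37 degree C, 5% CO2; add CellTiter-Glo, 5 min; read luminescence.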

[20] = qHTS drug screen for cell cycle checkpoint inhibitors in PARPi-resistant BRCA-mutant ovarian cancer cell lines. (AID 1963452; calls by dose curve); settings: PEO1/OlaR viability, CellTiter-Glo luminescence, 96 h, stronger effect = lower value
How it was run: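 PEO1, PEO4 and PEO1/OlaR ovarian cancer cells, 600 per well, exposed 96 h at 37C to a dilution series. Viability read by CellTiter-Glo luminescence, normalized to DMSO and empty wells; activity summarized as Z-AUC.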

O=C(Nc1ncc(SCCN2CCCC2)s1)C1(c2ccc(S(=O)(=O)C3CC3)cc2)CC1C1CCCCC1 (stereo not drawn)
inactive: Potency [1] | Potency [2] | outcome [3] | Potency [6] | Potency [7] | Potency [8] | Potency [9] | Potency [10] | Potency [11] | Potency [12] | Potency [13] | Potency [14] | Potency [15] | Potency [16] | Potency [17]
active: Potency [4] 16.3 µM | Potency [5] 12.9 µM

CC[C@@H](C)[C@H]1C(=O)O[C@H](C(C)C)C(=O)N(C)[C@@H](C(C)C)C(=O)O[C@H](C(C)C)C(=O)N(C)[C@@H](C(C)C)C(=O)O[C@H](CC(C)C)C(=O)N1C
inactive: Potency [1] | Potency [2] | outcome [3] | Potency [6] | Potency [7] | Potency [8] | Potency [9] | Potency [10] | Potency [15]
active: Potency [4] 5.41 µM | Potency [5] 2.16 µM

CC(=O)Nc1nc2c(Oc3cc(-c4ccc(C(F)(F)F)cc4)ncn3)cccc2s1
active: Potency [4] 6.49 µM | Potency [5] 4.09 µM
inactive: Potency [1] | outcome [3] | Potency [6] | Potency [7] | Potency [8] | Potency [9] | Potency [10] | Potency [18] | Potency [15] | Potency [17]

Cc1ccc2c(Nc3ccc(Cl)cc3)nccc2c1Nc1ncccc1-c1ncnc2nc[nH]c12
active: Potency [4] 18.4 µM | Potency [5] 20.6 µM | Potency [16] 5.01 µM
inactive: Potency [1] | Potency [2] | outcome [3] | Potency [6] | Potency [7] | Potency [8] | Potency [10] | Potency [18] | Potency [13] | Potency [14] | Potency [15]

N#Cc1ccc(-c2ccc(NC(=O)Nc3ccc(-c4ccnc5nc[nH]c45)cc3)cc2)cc1
active: Potency [18] 5.01 µM
inactive: Potency [2] | Potency [8] | Potency [9] | Potency [10]

OC(CNCCc1c[nH]c2ccccc12)Cn1c2ccccc2c2ccccc21 (stereo not drawn)
inactive: Potency [1] | Potency [2] | outcome [3] | Potency [6] | Potency [7] | Potency [8] | Potency [9] | Potency [10] | Potency [12] | Potency [13] | Potency [14] | Potency [15] | Potency [16] | Potency [17]
active: Potency [19] 16.4 µM | Potency [4] 5.15 µM | Potency [5] 4.59 µM

O=C(O)c1ccc(O)c2ncc(N3CCCN(CCc4cccc5ccccc45)CC3)cc12
inactive: outcome [3] | Potency [6] | Potency [7] | Potency [8] | Potency [10] | Potency [11] | Potency [13]
active: Potency [2] 6.31 µM | Potency [4] 4.09 µM | Potency [5] 4.09 µM

C=C1C(=O)O[C@H]2[C@H]1[C@@H](OC(=O)/C(C)=C\C)C[C@]1(C)O[C@@H]1[C@H]1O[C@H]1C(=C)[C@H]2O
active: Potency [4] 7.13 µM | Potency [5] 4.5 µM | Potency [12] 11.2 µM
inactive: Potency [1] | Potency [2] | outcome [3] | Potency [6] | Potency [7] | Potency [8] | Potency [9] | Potency [10] | Potency [13] | Potency [16]

COc1cc(F)ccc1-c1ncnc(Nc2cccc(CS(C)(=N)=O)c2)n1 (stereo not drawn)
inactive: Potency [6] | Potency [7] | Z-AUC [20] -0.906
-1.2: Z-AUC ([20]; measured here: PEO1 parental Z-AUC)
active: Potency [19] 5.17 µM | Potency [4] 0.525 µM | Potency [5] 0.372 µM
-0.831: Z-AUC ([20]; measured here: PEO4 Z-AUC)

CC1(C)N=C(N)N=C(N)N1c1ccc(Cl)cc1
inactive: Potency [19]
